# Assay results reported in the supplement of paper PMC8728848.
# This excerpt belongs to a sample that is enriched for the strongest signals.
# B1: PX14367B-bvu-516-23-516 (Bacteroides vulgatus) (protein)
# chain: LDTIPTTYVDAGSVFGKTGDAEKVLNGGWNYLMETFNSYANPGYGAMLRANDAMGSDVVLNSKYGFRTHNEFSAIYGKGGTNTLSWLLAYRVINDCNGVLDNIDAAEGTQADRNRIKGQALALRGFLYLHLASCYSFAIDKDPDAVCAPIYTQSTDETIAAEGKPASSVSEVYAQSINDLEEALELIPETYVRDAKHKIDNEVVLGILSRACLYARQWEKAKTYSDKLLAKDNYLMTESEYKAGFNSVDNKEWIWGHAQTNDQSNASYQFHYLDTTTKGSYYYSFNVDPYFRDLFEDGDYRKEMLFWATDPGADVESAAYVWMRNSKFRFRDIENQLGDIVLMRVAEIYLINAEAKAHLNDPDAINKLNDLKTARGAKTIHTNLSQQDLLETIWLERRKELWGEGFSLIDIIRNQQTVVRNAYPEGPIDYIYTDENGQTHTLKKKTQGHRFFNFPDKSAFCPNSKYYLYRITDSEELANKNLYKDHPKLSIYTK
# Columns and labels:
# Test in all cases: glycan array binding signal (z-score within array); higher = stronger binding
# Details in all cases: glycan notation: IUPAC condensed, linker removed
# [1] = target: Fuc(a1-2)Gal(b1-3)GalNAc(a1-3)[Fuc(a1-2)]Gal(b1-4)GlcNAc
# In short: (§1)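 Columns mapping to the same glycan were averaged after glycan names were converted to IUPAC-condensed notation. The data come from 3228 arrays in the Consortium for Functional Glycomics database, limited to those with an available protein sequence. Binding is reported as a within-array Z-score averaged across arrays of one protein sequence and across linkers.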
# [2] = target: Fuc(a1-2)Gal(b1-3)GlcNAc(b1-2)Man(a1-3)[Fuc(a1-2)Gal(b1-3)GlcNAc(b1-2)Man(a1-6)]Man(b1-4)GlcNAc(b1-4)[Fuc(a1-6)]GlcNAc
# In short: as §1
# [3] = target: Fuc(a1-2)Gal(b1-3)[Fuc(a1-4)]GlcNAc(b1-2)Man(a1-3)[Fuc(a1-2)Gal(b1-3)[Fuc(a1-4)]GlcNAc(b1-2)Man(a1-3)]Man(b1-4)GlcNAc(b1-4)GlcNAc
# In short: as §1
# [4] = target: Fuc(a1-2)Gal(b1-3)[Fuc(a1-4)]GlcNAc(b1-2)Man(a1-3)[Fuc(a1-2)Gal(b1-3)[Fuc(a1-4)]GlcNAc(b1-2)Man(a1-6)]Man(b1-4)GlcNAc(b1-4)[Fuc(a1-6)]GlcNAc(b1-4)[Fuc(a1-6)]GlcNAc
# In short: as §1
# Fuc(a1-2)Gal(b1-4)Glc = target: Fuc(a1-2)Gal(b1-4)Glc
# In short: as §1
# [5] = target: Fuc(a1-2)Gal(b1-4)GlcNAc(b1-3)GalNAc
# In short: as §1
# [6] = target: Fuc(a1-2)Gal(b1-4)GlcNAc(b1-6)GalNAc
# In short: as §1
# [7] = target: Fuc(a1-2)[GalNAc(a1-3)]Gal(b1-3)GlcNAc(b1-3)GalNAc
# In short: as §1
# [8] = target: Fuc(a1-2)[GalNAc(a1-3)]Gal(b1-4)GlcNAc(b1-2)Man(a1-3)[Fuc(a1-2)[GalNAc(a1-3)]Gal(b1-4)GlcNAc(b1-2)Man(a1-6)]Man(b1-4)GlcNAc(b1-4)GlcNAc
# In short: as §1
# [9] = target: Fuc(a1-2)[GalNAc(a1-3)]Gal(b1-4)[Fuc(a1-3)]GlcNAc(b1-3)GalNAc
# In short: as §1
# [10] = target: Fuc(a1-2)[GalNAc(a1-4)]Gal(b1-4)GlcNAc
# In short: as §1
# [11] = target: Fuc(a1-3)[Gal(b1-4)]GlcNAc(b1-2)Man
# In short: as §1
# [12] = target: Gal(a1-3)[Gal(a1-4)]Gal(b1-4)GlcNAc
# In short: as §1
# Gal(a1-4)Gal(b1-4)GlcNAc = target: Gal(a1-4)Gal(b1-4)GlcNAc
# In short: as §1
# Gal(a1-6)Glc = target: Gal(a1-6)Glc
# In short: as §1
# [13] = target: Gal(b1-3)GalNAc(a1-3)[Fuc(a1-2)]Gal(b1-4)GlcNAc
# In short: as §1
# [14] = target: Gal(b1-3)GlcNAc(b1-2)Man(a1-3)[Gal(b1-3)GlcNAc(b1-2)Man(a1-6)]Man(b1-4)GlcNAc(b1-4)GlcNAc
# In short: as §1
# [15] = target: Gal(b1-3)GlcNAc(b1-3)Gal(b1-4)GlcNAc(b1-2)[Gal(b1-3)GlcNAc(b1-3)Gal(b1-4)GlcNAc(b1-6)]Man(a1-6)[Gal(b1-3)GlcNAc(b1-3)Gal(b1-4)GlcNAc(b1-2)Man(a1-3)]Man(b1-4)GlcNAc(b1-4)[Fuc(a1-6)]GlcNAc
# In short: as §1
# Gal(b1-3)GlcNAc6S = target: Gal(b1-3)GlcNAc6S
# In short: as §1
# [16] = target: Gal(b1-3)[Fuc(a1-4)]GlcNAc(b1-6)GalNAc
# In short: as §1
# [17] = target: Gal(b1-4)GlcNAc(b1-2)Man(a1-6)[Man(a1-3)]Man(b1-4)GlcNAc(b1-4)GlcNAc
# In short: as §1
# [18] = target: Gal(b1-4)GlcNAc(b1-3)Gal(b1-4)GlcNAc
# In short: as §1
# [19] = target: Gal(b1-4)GlcNAc(b1-3)Gal(b1-4)GlcNAc(b1-2)Man(a1-3)[Gal(b1-4)GlcNAc(b1-3)Gal(b1-4)GlcNAc(b1-2)Man(a1-6)]Man(b1-4)GlcNAc(b1-4)[Fuc(a1-6)]GlcNAc
# In short: as §1
# [20] = target: Gal(b1-4)GlcNAc(b1-3)Gal(b1-4)GlcNAc(b1-3)Gal(b1-4)GlcNAc(b1-2)[Gal(b1-4)GlcNAc(b1-3)Gal(b1-4)GlcNAc(b1-3)Gal(b1-4)GlcNAc(b1-6)]Man(a1-6)[Gal(b1-4)GlcNAc(b1-3)Gal(b1-4)GlcNAc(b1-3)Gal(b1-4)GlcNAc(b1-2)Man(a1-3)]Man(b1-4)GlcNAc(b1-4)[Fuc(a1-6)]GlcNAc
# In short: as §1
# [21] = target: Gal(b1-4)GlcNAc(b1-3)Gal(b1-4)GlcNAc(b1-3)Gal(b1-4)GlcNAc(b1-3)Gal(b1-4)GlcNAc(b1-2)Man(a1-3)[Gal(b1-4)GlcNAc(b1-3)Gal(b1-4)GlcNAc(b1-3)Gal(b1-4)GlcNAc(b1-3)Gal(b1-4)GlcNAc(b1-2)Man(a1-6)]Man(b1-4)GlcNAc(b1-4)GlcNAc
# In short: as §1
# [22] = target: Gal(b1-4)GlcNAc(b1-3)Gal(b1-4)GlcNAc(b1-3)Gal(b1-4)GlcNAc(b1-3)Gal(b1-4)GlcNAc(b1-3)Gal(b1-4)GlcNAc(b1-3)Gal(b1-4)GlcNAc(b1-2)Man(a1-3)[Gal(b1-4)GlcNAc(b1-3)Gal(b1-4)GlcNAc(b1-3)Gal(b1-4)GlcNAc(b1-3)Gal(b1-4)GlcNAc(b1-3)Gal(b1-4)GlcNAc(b1-3)Gal(b1-4)GlcNAc(b1-2)Man(a1-6)]Man(b1-4)GlcNAc(b1-4)GlcNAc
# In short: as §1
# [23] = target: Gal3S(b1-4)[Fuc(a1-3)]Glc6S
# In short: as §1
# Gal3S6S(b1-4)GlcNAc = target: Gal3S6S(b1-4)GlcNAc
# In short: as §1
# Gal6S(b1-4)GlcNAc6S = target: Gal6S(b1-4)GlcNAc6S
# In short: as §1
# [24] = target: GlcNAc(a1-4)Gal(b1-4)GlcNAc(b1-3)Gal(b1-4)GlcNAc
# In short: as §1
# [25] = target: GlcNAc(b1-2)Man(a1-3)[GlcNAc(b1-4)][GlcNAc(b1-2)Man(a1-6)]Man(b1-4)GlcNAc(b1-4)[Fuc(a1-6)]GlcNAc
# In short: as §1
# [26] = target: GlcNAc(b1-3)Gal(b1-4)GlcNAc(b1-3)Gal(b1-4)GlcNAc(b1-3)Gal(b1-4)GlcNAc(b1-3)Gal(b1-4)GlcNAc(b1-2)Man(a1-3)[GlcNAc(b1-3)Gal(b1-4)GlcNAc(b1-3)Gal(b1-4)GlcNAc(b1-3)Gal(b1-4)GlcNAc(b1-3)Gal(b1-4)GlcNAc(b1-2)Man(a1-6)]Man(b1-4)GlcNAc(b1-4)GlcNAc
# In short: as §1
# [27] = target: GlcNAc(b1-4)GlcNAc(b1-4)GlcNAc(b1-4)GlcNAc(b1-4)GlcNAc
# In short: as §1
# Kdn(a2-3)Gal(b1-3)GalNAc = target: Kdn(a2-3)Gal(b1-3)GalNAc
# In short: as §1
# [28] = target: Neu5Ac(a2-3)Gal(b1-4)GlcNAc(b1-2)[Neu5Ac(a2-3)Gal(b1-4)GlcNAc(b1-4)]Man(a1-3)[GlcNAc(b1-4)][Neu5Ac(a2-3)Gal(b1-4)GlcNAc(b1-4)Man(a1-6)]Man(b1-4)GlcNAc(b1-4)GlcNAc
# In short: as §1
# [29] = target: Neu5Ac(a2-3)Gal(b1-4)GlcNAc(b1-3)Gal(b1-4)GlcNAc(b1-2)Man(a1-3)[Neu5Ac(a2-3)Gal(b1-4)GlcNAc(b1-3)Gal(b1-4)GlcNAc(b1-2)Man(a1-6)]Man(b1-4)GlcNAc(b1-4)GlcNAc
# In short: as §1
# [30] = target: Neu5Ac(a2-3)Gal(b1-4)GlcNAc(b1-6)[Neu5Ac(a2-3)Gal(b1-3)]GalNAc
# In short: as §1
# [31] = target: Neu5Ac(a2-3)Gal(b1-4)[Fuc(a1-3)]GlcNAc6S
# In short: as §1
# [32] = target: Neu5Ac(a2-3)[GalNAc(b1-4)]Gal(b1-4)GlcNAc
# In short: as §1
# [33] = target: Neu5Ac(a2-6)Gal(b1-4)GlcNAc(b1-2)Man(a1-6)[Man(a1-3)]Man(b1-4)GlcNAc(b1-4)GlcNAc
# In short: as §1
# [34] = target: Neu5Ac(a2-6)Gal(b1-4)GlcNAc(b1-3)GalNAc
# In short: as §1
# [35] = target: Neu5Ac(a2-6)Gal(b1-4)GlcNAc(b1-3)[Neu5Ac(a2-6)Gal(b1-4)GlcNAc(b1-6)]GalNAc
# In short: as §1
# [36] = target: Neu5Ac(a2-6)GalNAc(b1-4)GlcNAc6S
# In short: as §1
# [37] = target: Neu5Ac(a2-8)Neu5Ac(a2-3)Gal(b1-4)GlcNAc
# In short: as §1
# [38] = target: Neu5Ac(a2-8)Neu5Ac(a2-8)Neu5Ac
# In short: as §1
binder,measurement,setting,value
B1,glycan array binding signal (z-score),[1],-0.284
same,glycan array binding signal (z-score),[2],-0.028
same,glycan array binding signal (z-score),[3],-0.201
same,glycan array binding signal (z-score),[4],-0.237
same,glycan array binding signal (z-score),Fuc(a1-2)Gal(b1-4)Glc,-0.35
same,glycan array binding signal (z-score),[5],-0.282
same,glycan array binding signal (z-score),[6],-0.204
same,glycan array binding signal (z-score),[7],-0.26
same,glycan array binding signal (z-score),[8],7.56
same,glycan array binding signal (z-score),[9],0.034
same,glycan array binding signal (z-score),[10],4.75
same,glycan array binding signal (z-score),[11],-0.331
same,glycan array binding signal (z-score),[12],5.23
same,glycan array binding signal (z-score),Gal(a1-4)Gal(b1-4)GlcNAc,-0.328
same,glycan array binding signal (z-score),Gal(a1-6)Glc,-0.252
same,glycan array binding signal (z-score),[13],-0.361
same,glycan array binding signal (z-score),[14],7.76
same,glycan array binding signal (z-score),[15],4.21
same,glycan array binding signal (z-score),Gal(b1-3)GlcNAc6S,-0.243
same,glycan array binding signal (z-score),[16],4.48
same,glycan array binding signal (z-score),[17],4.25
same,glycan array binding signal (z-score),[18],-0.337
same,glycan array binding signal (z-score),[19],0.011
same,glycan array binding signal (z-score),[20],7.91
same,glycan array binding signal (z-score),[21],0.812
same,glycan array binding signal (z-score),[22],7.87
same,glycan array binding signal (z-score),[23],2.87
same,glycan array binding signal (z-score),Gal3S6S(b1-4)GlcNAc,-0.262
same,glycan array binding signal (z-score),Gal6S(b1-4)GlcNAc6S,6.08
same,glycan array binding signal (z-score),[24],-0.2
same,glycan array binding signal (z-score),[25],-0.049
same,glycan array binding signal (z-score),[26],-0.276
same,glycan array binding signal (z-score),[27],-0.245
same,glycan array binding signal (z-score),Kdn(a2-3)Gal(b1-3)GalNAc,-0.198
same,glycan array binding signal (z-score),[28],-0.262
same,glycan array binding signal (z-score),[29],-0.164
same,glycan array binding signal (z-score),[30],-0.354
same,glycan array binding signal (z-score),[31],-0.354
same,glycan array binding signal (z-score),[32],-0.356
same,glycan array binding signal (z-score),[33],4.55
same,glycan array binding signal (z-score),[34],-0.386
same,glycan array binding signal (z-score),[35],0.372
same,glycan array binding signal (z-score),[36],-0.208
same,glycan array binding signal (z-score),[37],-0.353
same,glycan array binding signal (z-score),[38],-0.342
